# This is a sample that favours compounds with a hit; in the whole collection about 7.5% have one here.
# FLuc counter = qHTS profiling assay for firefly luciferase inhibitor/activator using purifed enzyme and Km concentrations of substrates (counterscreen for miR-21 project); actives 6.9% (n = 360,000); purified FLuc, Km substrates, luminescence inhibition; Luciferin 4-monooxygenase (Photinus pyralis), P08659; Potency, µM (series often up to 57.5 µM), without a hit: at the highest dose activity change, negative = inhibition, most hits filed as inhibitors; AID 588342, 2011;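 also: plate controls were vehicle for no effect and reference inhibitor for full effect; nearly all actives have a fitted effect of over 55% in size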
# Target sequence (P08659 whole entry, looked up): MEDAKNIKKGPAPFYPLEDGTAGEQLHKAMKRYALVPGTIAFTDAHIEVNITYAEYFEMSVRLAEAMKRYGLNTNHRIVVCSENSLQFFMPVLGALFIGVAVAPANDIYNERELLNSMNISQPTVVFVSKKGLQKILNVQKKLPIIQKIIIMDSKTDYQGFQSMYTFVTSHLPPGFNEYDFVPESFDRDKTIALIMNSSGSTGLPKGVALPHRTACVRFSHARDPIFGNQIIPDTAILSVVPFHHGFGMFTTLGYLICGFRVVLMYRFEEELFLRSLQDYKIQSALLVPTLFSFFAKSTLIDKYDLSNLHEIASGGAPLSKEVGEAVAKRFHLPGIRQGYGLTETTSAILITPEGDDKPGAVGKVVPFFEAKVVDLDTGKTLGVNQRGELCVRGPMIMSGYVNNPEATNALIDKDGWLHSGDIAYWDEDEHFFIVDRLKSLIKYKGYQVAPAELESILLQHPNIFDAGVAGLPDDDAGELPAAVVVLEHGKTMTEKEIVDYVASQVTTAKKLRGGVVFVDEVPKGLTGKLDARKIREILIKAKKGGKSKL
#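 Biochemical qHTS of compounds, final roughly 60 µM downward over six points, against 10 nM purified firefly luciferase using Km concentrations of substrates (10 uM D-luciferin, 10 uM ATP) in Tris acetate pH 7.5 buffer; luminescence output.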
# KinaseGlo FLuc = Counterscreen for Luciferase (Kinase-Glo TM) Inhibition. AID 1379, 2008. Potency, µM (series often up to 38.3 µM), for the others: at the top dose activity change, negative = inhibition, actives largely listed as inhibitors. Kinase-Glo luciferase, ATP luminescence, 8 min. actives 0.28% (n = 200,000); also: % is scaled to controls: 0 for no effect and ±100 for the full control effect; nearly all actives have a fitted effect of over 60% in size
#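 Substrate mix (final 50 mM imidazole pH 7.2, 50 mM KCl, 7 mM MgCl2, 10 uM ATP, 0.01% Tween 20, 0.05% BSA) plus pin-tool compound, then Kinase-Glo detection mix; 8 min ambient, luminescence read.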
# ELG1 genotoxic = qHTS screen for small molecules that induce genotoxicity in human embryonic kidney (HEK293T) cells expressing luciferase-tagged ELG1 | HEK293T ELG1-luciferase reporter, luminescence, 16 h | Potency, µM (series often up to 46 µM), inactives show at the highest dose activity change, positive = activation, hits mostly activators | actives 1.3% (n = 330,000) | AID 504466, 2011; also: % of control where 0% means no effect; nearly all actives have a fitted effect of over 60% in size
#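 Genotoxic stress is detected as increased luminescence from luciferase-tagged ELG1 in HEK293T cells, measured with ONE-Glo after a 16 hr treatment at 37 °C.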
# Rab9 prom act = qHTS Assay for Rab9 Promoter Activators. Potency, µM (series often up to 9.22 µM), for the others: at the highest dose activation, negative = inhibition, most hits filed as activators. AID 485297, 2010. actives 2.8% (n = 320,000). Huh7 Rab9 promoter-luciferase reporter, luminescence, 24 h; also: % of control where 0% means no effect; nearly all actives have a fitted effect of over 60% in size
#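 Cells were plated at 1500 per well in reduced-serum medium with 10% FBS and left 2 h. Compound in DMSO was then added for 24 h at 37 °C. Reporter signal was read by luminescence after 10 min with luciferase detection reagent.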
# NPC1 prom act = qHTS Assay for NPC1 Promoter Activators; Potency, µM (series often up to 9.22 µM), inactives show at the highest dose activation, usual class: activators; Huh7 NPC1 promoter luciferase reporter, 24 h; actives 2.4% (n = 320,000); AID 485313, 2010; also: % of control where 0% means no effect; nearly all actives have a fitted effect of over 60% in size
#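 Compounds in DMSO were transferred onto Huh7 NPC1-luciferase reporter cells pre-incubated 2 h; after 24 h at 37 °C, Amplite reagent was dispensed and luminescence recorded 10 min later.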
# SMN2 splice enh = qHTS Assay for Enhancers of SMN2 Splice Variant Expression. HEK293 SMN2-luciferase splicing reporter, luminescence, 30-36 h. Potency, µM (top dose mostly 46.1 µM), inactives show at the highest dose activity change, positive = activation, most hits filed as activators. actives 2.8% (n = 210,000). AID 1458, 2008; also: % of control where 0% means no effect; nearly all actives have a fitted effect of over 55% in size
#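 HEK293 cells carry an SMN2 […]–luciferase reporter in which exon 7 inclusion puts luciferase in frame. Cells were plated 10-12 h before compound addition, then incubated 30-36 h at 37C. ONE-Glo luminescence was read; sodium butyrate at 4.5 mM final served as control.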
# * marks the source's active call; other numbers are inactive results; ? = inconclusive; / = no result shown; [ ] = remark or other dose. Calls follow the shape of the dose curve; as a rule, active = well fitted curve in the direction sought with a large enough effect; inconclusive = small, poorly fitted or top-dose-only effect, or another doubt; inactive = no such curve, though single readings can be large; an effect the other way counts as inactive or inconclusive. Potency is read from the fitted curve at half-maximal effect.
SMILES,FLuc counter,KinaseGlo FLuc,ELG1 genotoxic,Rab9 prom act,NPC1 prom act,SMN2 splice enh
NC(=O)c1c(NC(=O)c2cc3ccccc3o2)sc2c1CCC2,0.43µM*,-12%,0.92µM*,0.22µM*,0.32µM*,2.2µM*
Cc1cc(N)c2cc(NC(=O)/C=C/c3ccccc3Cl)ccc2n1,13µM*,/,5%,-20%,-8%,/
Cc1nc(-c2ccc(S(=O)(=O)NCc3ccc(OC(C)C)cc3)cc2)co1,-13%,/,/,/,/,/
O=C1NCCN/C1=C\C(=O)c1ccc(Br)cc1,9.5µM*,/,10µM*,1.3µM*,1.3µM*,/
O=C(N/N=C/c1ccc(Br)s1)c1ccco1,21µM*,/,?,?,?,/
CN(C)S(=O)(=O)c1ccc(C(=O)NCCOc2ccccc2)cc1,13µM*,3%,?,2.8µM*,4µM*,11µM*
O=C(Nc1ccc(Nc2ccccc2)cc1)Nc1ccccc1Cl,11µM*,/,?,?,?,/
CSc1cccc(NC(C)=O)c1,-15%,-7%,0%,-1%,2%,5%
O=C(/C=C/c1ccccc1)Nc1ccc2c(c1)OCCO2,0.21µM*,-13%,?,0.45µM*,0.5µM*,1.1µM*
Cc1ccc(OCC(=O)Nc2ccccc2F)cc1C,9.5µM*,-5%,10µM*,?,22%,/
c1cnc(SCCCOc2ccc3ccccc3c2)nc1,17µM*,-3%,21µM*,?,?,16%
CCc1ccc(CNC(=O)C2CCCN(S(=O)(=O)c3ccc4c(ccn4C)c3)C2)cc1 (stereo not drawn),-5%,/,/,/,/,/
COc1ccc2c(CNCc3cccs3)c(C(=O)O)n(Cc3ccccc3C)c2c1,-3%,/,/,/,/,/
Nc1nc(-c2ccc(Cl)cc2)cn1N,-8%,3%,-2%,1%,-3%,-1%
CN(C)c1ccc(CNS(=O)(=O)c2ccc3[nH]c4c(c3c2)CCCCC4)cc1,-14%,/,/,/,/,/
CCS(=O)(=O)c1c(Nc2ccc(F)c(Cl)c2)sc(C(=O)c2ccccc2)c1N,-1%,/,/,/,/,6%
Cc1ccc(NC(=O)c2ccc3snnc3c2)cc1C,15µM*,/,?,?,?,20µM*
COC(=O)N/N=C1\CCCc2ccccc21,1%,-1%,0%,1%,1%,18%
Cc1[nH]c2ccccc2c1C(=O)CSC(=S)N(C)C1CCCCC1,15µM*,0%,5%,-2%,14%,-1%
O=C(CCc1nnc(CCCc2ccccc2)o1)N1CCCCCC1,21µM*,-2%,?,?,?,/
OCc1cnc(SCc2ccccc2F)n1Cc1ccc(F)cc1,-8%,/,/,/,/,/
NC(=O)c1c(NC(=O)c2noc3c2CCCC3)sc2c1CCCC2,?,/,/,/,/,14µM*
Cc1nc(-c2ccccc2)sc1C(=O)O,?,-6%,9%,23%,19%,?
COc1ccccc1NC(=O)C(=O)NCCc1csc(-c2cccc(F)c2)n1,-15%,/,/,/,/,/
Oc1ccc(/C=N/Nc2ncc(Br)cn2)c(O)c1,11µM*,1%,15µM*,?,?,-23%
SMILES,FLuc counter,KinaseGlo FLuc,ELG1 genotoxic,Rab9 prom act,NPC1 prom act,SMN2 splice enh
COc1ccc(Cc2noc(-c3ccccc3)n2)cc1OC,-10%,4%,0%,-4%,-2%,-32%
Cc1cc(C)cc(NC(=O)Nc2ccc3nc(N4CCN(C)CC4)cc(C)c3c2)c1,-20%,/,/,/,/,/
O=C1NN(c2cccc(Br)c2)C(=O)/C1=C\c1ccc(O)cc1,15µM*,/,0%,-2%[1.84 µM],1%,/
CCN(CC)c1ccc(N=Nc2ncn[nH]2)cc1,12µM*,-5%,?,2.8µM*,2.8µM*,13µM*
CCc1ccc(-c2csc(NC(=O)COC(=O)CCc3nc4ccccc4s3)n2)cc1,?,0%,?,3.2µM*,2.8µM*,5.6µM*
O=C(Cn1cnc2ccccc2c1=O)Nc1ccc2c(c1)OCCO2,9.5µM*,-4%,?,1.8µM*,2.2µM*,13µM*
Cc1cccc2cc3c(nc12)-c1ccccc1C3=O,15µM*,/,?,3%,1%,/
O=C(c1cc(-c2ccc(Cl)cc2)on1)N1CCOCC1,2.7µM*,-7%,0.92µM*,1µM*,0.4µM*,3.2µM*
Cn1c(=O)c(C(=O)COC(=O)c2cc(-c3ccccc3)nc3ccccc23)c(N)n(Cc2ccccc2)c1=O,-7%,-2%,0%,-9%,-12%,-9%
Cc1cccc(CSc2cn(CC(=O)N3CCOCC3)c3ccccc23)c1,15µM*,-17%,?,?,?,?
COc1ccccc1-c1nc(-c2ccc(C)nc2OC)no1,4.3µM*,-4%,8.2µM*,2µM*,4µM*,13µM*
O=C(CN1CCN(S(=O)(=O)c2ccc(Cl)cc2)CC1)N1CCCC1,3%,/,-3%,-5%,-2%,/
COc1ccc(/C=C/C(=O)NC(=S)NNC(=O)Cc2cccs2)cc1,-12%,0%,?,24%,12%,13µM*
FC(F)(F)c1cccc(-c2noc(-c3cc(-c4ccccc4)c(C(F)(F)F)s3)n2)c1,/,0%,/,/,/,-5%
Oc1ccc(NCc2ccccc2OCc2ccccc2)cc1,?,0%,0%,-3%,-3%,-9%
CN(C)c1ccc(N=Nc2ccccc2C(=O)OCC(=O)NCC2CCCCC2)cc1,4.8µM*,-7%,-3%,20%,8%,24%
Cc1cc(Cl)ccc1OC(C)C(=O)Nc1ccc(C(=O)Nc2ccccc2C(=O)O)cc1 (stereo not drawn),-5%,/,-16%,-1%,1%,/
COc1ccc(S(=O)(=O)Nc2ccc(-c3ccc4nncn4n3)cc2)c(OC)c1,3%,/,1%,-1%,-4%,/
CCc1ccc(C(=O)COC(=O)CNC(=O)C2CCCCC2)cc1,0.85µM*,/,3%,25%,-1%,/
O=C(Nc1ccccc1)ON=C1CCCC1,24µM*,-19%,?,?,26%,20µM*
O=C(CSc1nnc(-c2cccnc2)o1)Nc1ccccc1Br,1%,/,4%,9%,-1%,/

# Screening results: PubChem, National Center for Advancing Translational Sciences (NCATS)
